These results are taken from PubChem BioAssay (NCI).

Among the test systems are T-47D breast; BT-549 breast; MDA-MB-435 melanoma; SW-620 colon; MCF7 breast; HCT-116 colon; HCC-2998 colon; KM12 colon.
Holding throughout (test): NCI-60 one-dose screen, 48 h (100 = growth as untreated, 0 = no growth, -100 = all killed)
Common to all, as to settings: 10 µM unless noted

Compounds without any hit were thinned out: in the full panel of roughly 83,000, 20% have a hit.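 Compound tested at a single concentration for 48 hours in 96-well plates; a percent growth value below 10 was scored as active.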 Values without a mark were called inactive. Active and inactive are the calls of the source.

Regarding `Cc1cc(Nc2ccc3c(c2)OCO3)c2cc3c(cc2n1)OCO3`, the growth in the assay with T-47D breast is 44.6%; with BT-549 breast it was 69.8%; with MDA-MB-435 melanoma, -68.2% (active); with SW-620 colon it was 10.3%; with MCF7 breast, 7.08% (active); with HCT-116 colon, 23%. Also, the growth with HCC-2998 colon is 45.7%; in the assay with KM12 colon it was 9.98% (active).

As to `CC(c1ccccc1)N(C)C` (configuration not stated), the growth was 112% with T-47D breast; 101% in the assay on BT-549 breast; 119% in the assay on MDA-MB-435 melanoma; 117% in the assay with SW-620 colon; 99.5% with MCF7 breast; 93.8% with HCT-116 colon. The growth was 113% with HCC-2998 colon and 101% in the assay with KM12 colon.

Consider `CC(C)=CCC[C@@H](C)[C@H]1CC[C@@]2(C)C3=C(CC[C@]12C)[C@@]1(C)CC[C@H](O)C(C)(C)[C@@H]1CC3`, for which the growth was 92.8% in the assay with T-47D breast; 109% with BT-549 breast; 101% in the assay with MDA-MB-435 melanoma; 99.9% in the assay with SW-620 colon; 97.3% with MCF7 breast; 108% with HCT-116 colon. In addition, the growth was 101% in the assay with HCC-2998 colon and 109% in the assay with KM12 colon.

With `COc1ccc(Nc2cc(Cl)ccc2C(=O)O)cn1`, the growth in the assay with T-47D breast was 110%; in the assay with BT-549 breast it was 122%; with MDA-MB-435 melanoma, 122%; in the assay on SW-620 colon, 103%; in the assay on MCF7 breast, 98.4%; with HCT-116 colon, 102%. Besides, the growth with HCC-2998 colon is 110%; in the assay with KM12 colon, 99.2%.

Take `COc1cc2c(c(OC)c1OC)-c1ccc(SC)c(=O)cc1[C@@H](NC1OC(CO)C(O)C(O)C1O)CC2` (some centres not stated): the growth is 52.5% in the assay on T-47D breast; 14.9% in the assay with BT-549 breast; -39.6% (active) in the assay on MDA-MB-435 melanoma; 18.8% in the assay on SW-620 colon; 13.9% with MCF7 breast; 9.89% (active) in the assay on HCT-116 colon. The growth in the assay on HCC-2998 colon was -4.3% (active); in the assay on KM12 colon, -3.89% (active).

On to `COc1ccc(NNS(=O)(=O)O)cc1`, for which the growth in the assay with T-47D breast was 88.6%; in the assay with BT-549 breast, 102%; with MDA-MB-435 melanoma, 102%; with SW-620 colon it was 100%; in the assay with MCF7 breast it was 92.9%; with HCT-116 colon, 100%. The growth was 110% with HCC-2998 colon and 105% in the assay on KM12 colon.

On to `Oc1cccc(CNC2CCCCC2)c1`, for which the growth with T-47D breast is 113%; in the assay on BT-549 breast it was 112%; with MDA-MB-435 melanoma, 105%; with SW-620 colon it was 116%; with MCF7 breast it was 91.3%; in the assay on HCT-116 colon it was 103%. Moreover, the values for the growth in the assay with HCC-2998 colon and in the assay on KM12 colon were 102% and 107%, respectively.

Regarding `CCNc1ncnc2[nH]ncc12`, the growth is 103% in the assay with T-47D breast; 84.3% in the assay on BT-549 breast; 102% in the assay with MDA-MB-435 melanoma; 99.2% with SW-620 colon; 93.3% in the assay on MCF7 breast; 105% with HCT-116 colon. In addition, the figures for the growth with HCC-2998 colon and with KM12 colon were 106% and 103%, respectively.

In the case of `Nc1nnc2cc(F)ccc2n1`, the growth in the assay on T-47D breast is 96%; with BT-549 breast, 81.5%; in the assay with MDA-MB-435 melanoma, 118%; with SW-620 colon, 94.1%; with MCF7 breast it was 96.3%; with HCT-116 colon, 91.9%. For the same molecule, the growth in the assay with HCC-2998 colon and in the assay with KM12 colon was 103% throughout.

With `CCOC(OCC)C(=O)c1ccccc1`, the growth in the assay on T-47D breast is 103%; in the assay on BT-549 breast, 101%; in the assay with MDA-MB-435 melanoma, 109%; in the assay on SW-620 colon, 92.3%; in the assay on MCF7 breast, 94.4%; with HCT-116 colon, 108%. Further, the growth in the assay with HCC-2998 colon is 112%; with KM12 colon, 99.4%.

As for `Cc1ccccc1NC(=O)Oc1ccc(Cl)cc1C(=O)c1ccccc1`, the growth in the assay with T-47D breast is 104%; in the assay on BT-549 breast it was 92.3%; in the assay on MDA-MB-435 melanoma, 103%; in the assay with SW-620 colon, 98.5%; in the assay with MCF7 breast, 105%; in the assay on HCT-116 colon it was 90.2%. The results for the growth with HCC-2998 colon and in the assay on KM12 colon were 107% and 90.4%, respectively.

On to `CCCCc1ccc2nc(NC(=O)OC)[nH]c2c1`, for which the growth was 76.8% in the assay on T-47D breast; 31.1% in the assay with BT-549 breast; 0.507% (active) in the assay with MDA-MB-435 melanoma; 14.4% in the assay with SW-620 colon; 12.8% in the assay on MCF7 breast; 7.36% (active) in the assay on HCT-116 colon. In addition, the growth with HCC-2998 colon was -43.3% (active); with KM12 colon, -12.2% (active).

For `Cc1cc2c3ccc(C)[n+](C)c3ccc2n1C`, the growth is 74.5% in the assay with T-47D breast; 16.8% with BT-549 breast; 52% with MDA-MB-435 melanoma; 15.1% in the assay with SW-620 colon; 57% in the assay on MCF7 breast; 29.4% in the assay on HCT-116 colon. The growth was 22.2% with HCC-2998 colon and 5.81% (active) with KM12 colon.

In the case of `CC(=O)Nc1ncc(S(=O)(=O)c2ccc([N+](=O)[O-])cc2)s1`, the growth with T-47D breast is 91.4%; in the assay on BT-549 breast it was 108%; with MDA-MB-435 melanoma, 111%; in the assay with SW-620 colon, 101%; with MCF7 breast, 105%; with HCT-116 colon, 98.9%. The growth with HCC-2998 colon was 128%; with KM12 colon, 116%.

Take `NC(CCl)=NCC12CC3CC(CC(C3)C1)C2`: the growth was 15.7% in the assay on T-47D breast; 1.18% (active) in the assay with BT-549 breast; -3.63% (active) in the assay with MDA-MB-435 melanoma; 3.96% (active) with SW-620 colon; -29.1% (active) in the assay on MCF7 breast; -69.2% (active) in the assay with HCT-116 colon. The growth in the assay on HCC-2998 colon was -17.9% (active); with KM12 colon it was -31.6% (active).

Regarding `CC(C)NC(=O)OCc1c(COC(=O)NC(C)C)c(-c2ccc(Cl)cc2)n2c1CCC2`, the growth with T-47D breast is 36.3%; in the assay with BT-549 breast, 27%; in the assay on MDA-MB-435 melanoma it was 66.7%; with SW-620 colon, 46.6%; in the assay on MCF7 breast it was 41.2%; in the assay with HCT-116 colon, 49.9%. For the same molecule, the growth with HCC-2998 colon is 87%; in the assay on KM12 colon, 100%.

Take `COc1cc(C(=O)NC(=S)NCc2ccncc2)cc(OC)c1OC`: the growth with T-47D breast is 83.2%; in the assay on BT-549 breast, 102%; with MDA-MB-435 melanoma, 104%; in the assay with SW-620 colon, 110%; in the assay on MCF7 breast, 98.3%; in the assay with HCT-116 colon, 97.3%. Besides, the results for the growth with HCC-2998 colon and with KM12 colon were 115% and 98%, respectively.

On to `CC(=O)N(C(C)=O)c1ccc(C)cc1`, for which the growth is 102% with T-47D breast; 101% in the assay on BT-549 breast; 111% in the assay with MDA-MB-435 melanoma; 102% in the assay on SW-620 colon; 87.6% in the assay on MCF7 breast; 117% in the assay with HCT-116 colon. The values for the growth in the assay with HCC-2998 colon and with KM12 colon were 98.2% and 103%, respectively.

Regarding `Nc1cc(N)ncn1`, the growth is 112% in the assay with T-47D breast; 101% in the assay on BT-549 breast; 102% in the assay with MDA-MB-435 melanoma; 104% with SW-620 colon; 99.7% with MCF7 breast; 99.1% in the assay with HCT-116 colon. Besides, the growth with HCC-2998 colon is 99.6%; in the assay with KM12 colon, 101%.

For `Nc1ccc(F)cc1F`, the growth in the assay on T-47D breast is 101%; in the assay on BT-549 breast it was 103%; in the assay with MDA-MB-435 melanoma, 107%; in the assay with SW-620 colon it was 106%; with MCF7 breast it was 96%; with HCT-116 colon, 88.5%. Besides, the growth in the assay with HCC-2998 colon is 113%; in the assay with KM12 colon, 108%.

In the case of `CCCCCCCCCCCCCCCCCC(=O)NCCNC(=O)CCCCCCCCCCCCCCCCC`, the growth in the assay with T-47D breast was 78.6%; with BT-549 breast, 105%; in the assay with MDA-MB-435 melanoma, 94.2%; in the assay on SW-620 colon, 102%; in the assay on MCF7 breast, 71.6%; in the assay with HCT-116 colon it was 70.2%. Besides, the growth with HCC-2998 colon is 82.1%; in the assay on KM12 colon, 96.4%.

As to `CN1CCCN(C(c2ccccc2)c2ccc(Br)cc2)CC1` (configuration not stated), the growth in the assay on T-47D breast was 103%; in the assay with BT-549 breast, 63.3%; in the assay with MDA-MB-435 melanoma, -29.3% (active); with SW-620 colon, 49.6%; in the assay with MCF7 breast, 37.5%; in the assay on HCT-116 colon, 21.4%. Besides, the growth in the assay on HCC-2998 colon is 95.9%; in the assay on KM12 colon, 63.9%.

As for `Cc1onc(-c2ccccc2Cl)c1C(=O)Cl`, the growth is 99.5% in the assay on T-47D breast; 117% in the assay with BT-549 breast; 95.3% in the assay with MDA-MB-435 melanoma; 103% in the assay with SW-620 colon; 89% in the assay with MCF7 breast; 105% in the assay with HCT-116 colon. Besides, the values for the growth in the assay on HCC-2998 colon and in the assay with KM12 colon were 102% and 119%, respectively.

For the molecule `Cc1ccc2[nH]c3ccccc3c2c1`, the growth was 93% in the assay on T-47D breast; 102% with BT-549 breast; 101% in the assay on MDA-MB-435 melanoma; 101% with SW-620 colon; 104% with MCF7 breast; 98.3% in the assay on HCT-116 colon. In addition, the growth with HCC-2998 colon is 100%; in the assay on KM12 colon, 101%.
